Screening results (PubChem)
TGFb inhibitor: qHTS for Inhibitors of TGF-b. HepG2 CAGA-GFP TGF-b/SMAD3 reporter, GFP fluorescence, 18 h; TGF-beta stimulated, 500 pg/mL final. Potency, µM (series often up to 46.1 µM), without a hit: at the highest dose activity, negative = inhibition, most hits filed as inhibitors. 1.2% of 410,000 active; note: % is set by controls: 0 for no effect and ±100 for the full control effect; nearly all actives have a fitted effect of over 65% in size
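Inhibition was scored as loss of TGF-beta-induced (500 pg/mL final, 18 hours, 37 degrees C) GFP in HEPG2 cells carrying a CAGA-GFP reporter, in DMEM with 1% FBS. Well GFP was summed per cell; Activity was normalised to unstimulated and stimulated DMSO wells, then concentration-response fitting.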
HT1080 IDH1KD tx: qHTS for induction of synthetic lethality in tumor cells producing 2HG: qHTS for the HT-1080-IDH1KD cell line | HT-1080 IDH1 knockdown viability, ATP luminescence, 48 h | Potency, µM (highest dose often 46.1 µM), without a hit: top-dose activity, negative = toxicity, usual class: cytotoxic | 2% of 360,000 active | AID 686971, 2013;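 note: 0% = DMSO wells and -100% = cell-free medium wells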
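Knockdown cells (IDH1KD HT-1080) received compounds 2 h after plating at 750 cells/well and were kept 48 h at 37 °C in 5% FBS RPMI. A CellTiter-Glo luminescence read gave % activity for curve fitting.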
HT1080-NT tox: qHTS for induction of synthetic lethality in tumor cells producing 2HG: qHTS for the HT-1080-NT fibrosarcoma cell line | HT-1080-NT fibrosarcoma viability, CellTiter-Glo ATP luminescence, 48 h | Potency, µM (series often up to 46.1 µM), without a hit: at the top dose activity, negative = less viability, most hits filed as cytotoxic | 1.6% of 360,000 active | AID 686970, 2013;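 note: NT is the 2HG producing partner of a matched IDH1 knockdown line; 0% = DMSO-treated cells and -100% = media-only wells without cells; nearly all actives have a fitted effect of over 55% in size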
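Fibrosarcoma NT cells, 750 per well in 5% FBS RPMI, were exposed to compound for 48 hours. Viability: CellTiter-Glo luminescence.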
TDP1 cell CPT: qHTS for Inhibitors of human tyrosyl-DNA phosphodiesterase 1 (TDP1): qHTS in cells in presence of CPT. AID 686979, 2013. chicken DT40 Tdp1-/-;hTDP1 cells + 20 nM CPT, ATP luminescence, 48 h. Potency, µM (doses to about 46.2 µM), for inactives: top-dose activity change, negative = growth inhibition, most hits filed as inhibitors. 12% of 420,000 active; note: % is set by controls: 0 for no effect and ±100 for the full control effect; nearly all actives have a fitted effect of over 55% in size
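Chicken DT40 Tdp1-/- cells stably complemented with human TDP1 were seeded at 400 cells/well in medium containing 20 nM camptothecin, exposed to pin-transferred compounds, and grown at 37 °C for at least 48 hr. Viability was read as ATP luminescence.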
HepG2 tox: qHTS for Inhibitors of TGF-b: Cytotox Counterscreen. Potency, µM (top dose mostly 46.1 µM), for the others: at the highest dose activity change, negative = cytotoxicity, most hits filed as cytotoxic. 0.76% of 410,000 active. HepG2 CAGA-GFP viability, ATP luminescence, 18 h. AID 588856, 2011
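HepG2 CAGA-GFP cells (1000/well, DMEM with 1% FBS) received compound, then TGF-beta at 500 pg/mL final, and were incubated 18 hours at 37 degrees C. Viability was read by CellTiter-Glo luminescence. Media-only wells were set as complete cell-killing and DMSO as no toxicity.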
DT40 TDP1 no CPT: qHTS for Inhibitors of human tyrosyl-DNA phosphodiesterase 1 (TDP1): qHTS in cells in absence of CPT | DT40 Tdp1-/- hTDP1 cells, no CPT, ATP luminescence, 48 h | Potency, µM (series often up to 46.2 µM), without a hit: at the top dose activity change, negative = growth inhibition, hits mostly inhibitors | 15% of 420,000 active | AID 686978, 2013; note: % is set by controls: 0 for no effect and ±100 for the full control effect; nearly all actives have a fitted effect of over 55% in size
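Readout: luminescence from CellTiter-Glo after 30 min in the dark at RT. Cells: DT40 Tdp1-/- with stable hTDP1, 400/well. Exposure: compounds alone, ≥48 hr, 37 °C.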
Active calls of the source: *; ? = inconclusive; / = not tested or not shown; ! = not active in a repeat; [ ] = remark or other dose. Most compounds without a hit are left out; they make up all but 17% or so of the library. Calls come from the whole dose curve; as a rule, active = well fitted curve in the direction sought with a large enough effect; inconclusive = small, poorly fitted or top-dose-only effect, or another doubt; inactive = no such curve, though single readings can be large; an effect the other way counts as inactive or inconclusive. Potency is the fitted concentration of half-maximal effect.

SMILES	TGFb inhibitor	HT1080 IDH1KD tx	HT1080-NT tox	TDP1 cell CPT	HepG2 tox	DT40 TDP1 no CPT
COCCn1c(=O)c(C)nc2cnc(Oc3ccc(OC)cc3)nc21	/	/	/	-29.4%	/	-22.0%
c1ccc2c(c1)OCCOCCOCCOCCOc1ccccc1OCCOCCOCCO2	?	-17.6%	-6.0%	14.6µM*	-26.3%	18.4µM*
O=C(NCc1ccccc1)c1cc(C2CCCCN2C(=O)c2cccs2)on1 (stereo not drawn)	-5.3%	0.0%	-4.4%	18.4µM*	-32.7%	?
COc1cccc(-c2cc(NC(C)=O)c3ncc(-c4ccc(OC)c(OC)c4)n3c2)c1	-5.6%	-12.1%	-22.2%	?	-29.5%	20.6µM*
COc1cc(OC)c(C#N)c(S(=O)(=O)Cc2ccccc2)c1	-8.5%	7.9%	25.5%	-2.5%	1.3%	-8.5%
c1cc2c3c(cccc3c1)NC1(CCC3(CC1)Nc1cccc4cccc(c14)N3)N2	?	?	20.6µM*	9.2µM*	-0.7%	13µM*
CCOC(=O)/C(C#N)=C/c1c(N2CCN(c3cccc(Cl)c3)CC2)nc2c(C)cccn2c1=O	-6.2%	-7.0%	0.7%	?	4.2%	?
COc1cc(OC)c(OC)cc1/C=C/c1ccnc2ccccc12	?	?	?	13µM*	-29.1%	16.4µM*
COc1nccc(C(F)(F)F)c1C(=O)NC(=O)Nc1ccccc1	-3.7%	7.6%	4.3%	-3.0%	-1.9%	-18.6%
CCc1ccc(OCC(=O)Nc2ccc(Cl)c(-c3nc4ncccc4o3)c2)cc1	-17.1%	/	/	?	-27.0%	?
O=c1cnc2cncnc2n1Cc1ccc(F)cc1	/	/	/	4.11µM*	/	4.11µM*
Cc1ccc(-c2nc3ccccc3s2)cc1NC(=S)NC(=O)/C=C/c1ccco1	-27.3%	?	?	?	-10.2%	13µM*
O=C(O)c1csc(-n2nc(-c3ccccc3)cc2C(F)(F)F)n1	-2.7%	-7.8%	-6.3%	-5.3%	-32.2%	5.4%
N#CC1=C(S)N(c2ccc(F)cc2)C2(CCCCC2)NC1=O	-4.5%	8.2%	25.4%	?	0.9%	-25.4%
CC(=O)c1ccc(N2CCN(C(=S)Nc3ccc(Oc4ccccc4)cc3)CC2)cc1	?	?	-16.1%	?	-21.1%	7.31µM*
CN(C)c1ccc(C(CNS(=O)(=O)c2ccc(Br)cc2)N2CCCC2)cc1 (stereo not drawn)	-31.2%	/	/	?	1.3%	?
CCS(=O)(=O)c1nnnn1-c1ccccc1S(C)(=O)=O	11.2µM*	12.6µM*	17.8µM*	?	-2.4%	?
COc1ccc(S(=O)(=O)Nc2cccc(-c3ccc(N4CCC(C)CC4)nn3)c2)c(OC)c1	-15.9%	/	/	?	-3.8%	?
CC1CCN(C(=O)c2ccc3c(c2)C(=O)c2ccccc2-3)CC1	-4.9%	9.7%	1.4%	?	1.1%	?
Cc1cccc(C(=O)NCC(=O)Nc2ccncc2)c1	-14.4%	5.7%	5.1%	-28.0%	-20.1%	?
CC(=O)Nc1ccc(-c2ccnc3c2CC(C)(C(=O)NCc2ccco2)O3)cc1 (stereo not drawn)	11.6%	2.59µM*	?	1.46µM*	0.0%	1.16µM*
CCOC(=O)C1CCCN(CC(=O)Nc2c(C(=O)OC)[nH]c3ccc(C)cc23)C1 (stereo not drawn)	2.4%	-7.3%	-4.9%	?	-19.5%	23.1µM*
O=C(Oc1ccc(F)cc1C(=O)/C=C/c1cccs1)c1cccc([N+](=O)[O-])c1	?	?	-37.0%	0.164µM*	-25.6%	0.366µM*
Cc1ccc(S(=O)(=O)N2CCC(=O)N(C(COCc3cccc(C(F)(F)F)c3)Cc3ccccc3)CC2)cc1 (stereo not drawn)	-20.4%	-10.3%	-0.7%	?	-23.3%	20.6µM*
CCC1CN(C(=O)N2CCC(C(=O)NCc3ccco3)CC2)c2cc(C)ccc2O1 (stereo not drawn)	2.1%	-10.7%	-0.7%	?	-7.4%	18.4µM*!
SMILES	TGFb inhibitor	HT1080 IDH1KD tx	HT1080-NT tox	TDP1 cell CPT	HepG2 tox	DT40 TDP1 no CPT
CCOc1ccccc1CNS(=O)(=O)c1cc2c(cc1C)NC(=O)CO2	0.0%	/	/	?	-21.2%	23.1µM*
COc1ccc(CCN2CC(O)=C(c3nc4ccccc4c(=O)[nH]3)C2=N)cc1OC	-7.6%	-4.2%	7.5%	?	-7.9%	18.4µM*
CC(=O)N1CCC(C(=O)OCc2ccccc2F)(c2ccccc2)CC1	3.9%	-8.5%	?	?	8.7%	20.6µM*
CCOc1ccc(-c2cnc3n2CCCCC3)cc1	4.8%	13.6%	16.4%	?	-0.2%	-25.5%
Oc1ccc(Cl)cc1-c1cc(-c2ccccc2Cl)[nH]n1	-12.6%	0.5%	-28.1%	-14.9%	-20.6%	-18.3%
CCCC(=O)NC(c1cccc([N+](=O)[O-])c1)c1ccc2cccnc2c1O (stereo not drawn)	-27.6%	?	?	11.6µM*	-16.0%	2.91µM*
CC(=O)C(Cc1ccccc1)NC(=O)COC(=O)CCN1C(=O)C2CC=CCC2C1=O (stereo not drawn)	-6.3%	-6.6%	-2.5%	-7.8%	-15.4%	-6.3%
CC1=C(C(=O)Nc2ccc(Cl)cc2)C(C(C)C)n2nc(SCc3ccc(Cl)cc3)nc2N1 (stereo not drawn)	5.3%	/	/	16.4µM*	-23.0%	23.1µM*
O=C(Nc1ccc2oc(-c3cccc(F)c3)nc2c1)c1ccc2ccccc2c1	-1.1%	/	/	-6.1%	0.9%	-17.9%
CC(CCc1ccccc1)NC(=O)C(=O)c1c[nH]c2ccccc12 (stereo not drawn)	?	?	?	-29.9%	-26.1%	?
CCCCN(CCCNC(=O)C1CCN(C(=O)c2cc3sccc3n2C)CC1)Cc1ccccc1	?	?	18.4µM*	?	-24.7%	?
COc1ccccc1NS(=O)(=O)c1ccc(C)c(NC(=O)c2ccc(S(=O)(=O)N3CCCCCC3)cc2)c1	-11.0%	-2.5%	-8.6%	?	-1.7%	20.6µM*
CC1=C(C(=O)Nc2ccc(Cl)cc2)C(c2ccccc2F)n2nc(SCc3cccc(Cl)c3)nc2N1 (stereo not drawn)	-12.6%	/	/	?	-1.4%	23.1µM*
CCOC(=O)/C=C(\C)Sc1cc(=O)oc2ccccc12	-5.0%	16.4µM*	14.6µM*	23.1µM*	-31.5%	20.6µM*
